From publication PMC7862700, “An all-to-all approach to the identification of sequence-specific readers for epigenetic DNA modifications on cytosine”

Legend:
Assay in all cases: DAPPL (digital affinity profiling via proximity ligation, sequencing); 10 mM Tris-HCl pH 7.5, 50 mM NaCl, 1 mM DTT, 4% glycerol, room temperature, 30 min; GST-TFs on glutathione beads, 16-mer random dsDNA library, 0.1% formaldehyde crosslink after washing; high values mean tight binding
FLI1 = target: T1, FLI1 (Homo sapiens, UniProt Q01543 1-452); details: protein: recombinant; tags: N-terminal GST; dsDNA, one strand shown
T1 sequence: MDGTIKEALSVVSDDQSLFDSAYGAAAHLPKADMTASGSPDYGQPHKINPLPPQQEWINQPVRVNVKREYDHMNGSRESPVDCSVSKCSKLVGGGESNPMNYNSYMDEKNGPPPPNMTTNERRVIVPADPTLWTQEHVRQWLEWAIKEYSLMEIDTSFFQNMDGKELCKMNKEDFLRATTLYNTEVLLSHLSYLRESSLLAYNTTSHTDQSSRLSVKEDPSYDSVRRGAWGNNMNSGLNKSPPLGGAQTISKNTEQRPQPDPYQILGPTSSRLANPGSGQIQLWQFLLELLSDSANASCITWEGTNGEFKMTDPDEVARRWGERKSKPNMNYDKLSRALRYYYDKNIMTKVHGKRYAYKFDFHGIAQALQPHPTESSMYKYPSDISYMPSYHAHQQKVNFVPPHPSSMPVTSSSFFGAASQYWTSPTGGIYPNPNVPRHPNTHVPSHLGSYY
Summary of the method: (§1)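 Human transcription factors were made in yeast as GST fusions, captured on glutathione beads and barcoded with DNA. With a tag-only sample included, the pool was incubated with 200 nmole of a random double-stranded 16-mer DNA library in Tris/NaCl/DTT/glycerol buffer at room temperature for 30 min, then crosslinked with 0.1% formaldehyde after washing, ligated by proximity, amplified and sequenced. For binding signal, each hexamer's read frequency for a factor is divided by its frequency for the tag-only sample.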

ELK1 = target: T2, ELK1 (Homo sapiens, UniProt P19419 1-428); details: protein: recombinant; tags: N-terminal GST; dsDNA, one strand shown
T2 sequence: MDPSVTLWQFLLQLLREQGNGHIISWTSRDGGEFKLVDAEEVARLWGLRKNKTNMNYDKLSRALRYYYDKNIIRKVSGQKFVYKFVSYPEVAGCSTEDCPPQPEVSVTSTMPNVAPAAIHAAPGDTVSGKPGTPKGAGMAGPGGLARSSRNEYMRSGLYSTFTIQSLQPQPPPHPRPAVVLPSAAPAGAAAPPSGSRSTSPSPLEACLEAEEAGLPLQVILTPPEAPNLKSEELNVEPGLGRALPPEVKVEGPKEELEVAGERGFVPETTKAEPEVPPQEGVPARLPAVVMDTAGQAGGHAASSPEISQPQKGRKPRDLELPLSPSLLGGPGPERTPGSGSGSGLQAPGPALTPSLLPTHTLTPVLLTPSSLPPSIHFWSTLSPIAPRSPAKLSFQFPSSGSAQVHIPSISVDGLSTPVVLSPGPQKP
Summary of the method: as §1

GABPA = target: T3, GABPA (Homo sapiens, UniProt Q06546 1-454); details: protein: recombinant; tags: N-terminal GST; dsDNA, one strand shown
T3 sequence: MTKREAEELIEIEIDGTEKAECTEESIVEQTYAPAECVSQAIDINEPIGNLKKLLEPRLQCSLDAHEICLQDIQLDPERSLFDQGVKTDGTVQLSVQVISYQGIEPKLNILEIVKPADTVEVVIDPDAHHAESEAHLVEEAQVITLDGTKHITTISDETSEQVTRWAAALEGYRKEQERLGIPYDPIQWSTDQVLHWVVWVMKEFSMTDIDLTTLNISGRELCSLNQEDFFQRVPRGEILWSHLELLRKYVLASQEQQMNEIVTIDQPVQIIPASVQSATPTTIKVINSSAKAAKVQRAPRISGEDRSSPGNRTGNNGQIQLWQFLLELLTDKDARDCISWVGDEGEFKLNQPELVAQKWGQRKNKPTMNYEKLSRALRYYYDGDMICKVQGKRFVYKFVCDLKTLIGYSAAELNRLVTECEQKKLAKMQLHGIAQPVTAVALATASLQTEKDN
Summary of the method: as §1

ERG = target: T4, ERG (Homo sapiens, UniProt P11308 1-479); details: protein: recombinant; tags: N-terminal GST; dsDNA, one strand shown
T4 sequence: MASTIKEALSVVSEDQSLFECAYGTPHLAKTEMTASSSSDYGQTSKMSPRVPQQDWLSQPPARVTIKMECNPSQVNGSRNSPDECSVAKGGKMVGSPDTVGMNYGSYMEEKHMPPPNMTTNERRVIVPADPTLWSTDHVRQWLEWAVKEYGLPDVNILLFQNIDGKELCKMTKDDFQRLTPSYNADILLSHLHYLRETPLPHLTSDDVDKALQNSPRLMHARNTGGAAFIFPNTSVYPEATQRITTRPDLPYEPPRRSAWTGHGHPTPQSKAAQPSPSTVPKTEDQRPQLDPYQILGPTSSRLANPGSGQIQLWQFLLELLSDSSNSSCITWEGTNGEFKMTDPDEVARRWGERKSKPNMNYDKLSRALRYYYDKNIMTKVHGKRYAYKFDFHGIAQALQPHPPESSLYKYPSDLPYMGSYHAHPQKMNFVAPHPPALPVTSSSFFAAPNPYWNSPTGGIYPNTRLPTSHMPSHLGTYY
Summary of the method: as §1

ELF1 = ELF1 (Homo sapiens, UniProt P32519 1-619); details: protein: recombinant; tags: N-terminal GST; dsDNA, one strand shown
Chain of ELF1 (P32519 whole entry): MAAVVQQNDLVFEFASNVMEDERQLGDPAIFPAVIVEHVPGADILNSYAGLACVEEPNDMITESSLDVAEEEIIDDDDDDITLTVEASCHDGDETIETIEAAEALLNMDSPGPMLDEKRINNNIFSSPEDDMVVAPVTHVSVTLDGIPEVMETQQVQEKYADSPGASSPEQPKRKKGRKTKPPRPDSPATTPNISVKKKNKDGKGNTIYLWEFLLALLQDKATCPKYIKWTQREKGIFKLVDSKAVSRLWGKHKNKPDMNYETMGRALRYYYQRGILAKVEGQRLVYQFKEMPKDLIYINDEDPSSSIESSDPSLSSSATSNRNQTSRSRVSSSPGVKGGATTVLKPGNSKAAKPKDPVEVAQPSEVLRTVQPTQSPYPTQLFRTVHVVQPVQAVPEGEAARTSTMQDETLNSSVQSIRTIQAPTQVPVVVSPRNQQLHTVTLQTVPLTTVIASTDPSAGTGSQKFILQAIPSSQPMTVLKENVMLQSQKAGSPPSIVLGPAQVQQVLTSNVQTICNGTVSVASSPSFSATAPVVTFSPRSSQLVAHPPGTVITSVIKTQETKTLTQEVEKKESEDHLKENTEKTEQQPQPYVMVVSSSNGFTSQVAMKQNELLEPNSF
Summary of the method: as §1

EHF = target: T5, EHF (Homo sapiens, UniProt Q9NZC4 1-300); details: protein: recombinant; tags: N-terminal GST; dsDNA, one strand shown
T5 sequence: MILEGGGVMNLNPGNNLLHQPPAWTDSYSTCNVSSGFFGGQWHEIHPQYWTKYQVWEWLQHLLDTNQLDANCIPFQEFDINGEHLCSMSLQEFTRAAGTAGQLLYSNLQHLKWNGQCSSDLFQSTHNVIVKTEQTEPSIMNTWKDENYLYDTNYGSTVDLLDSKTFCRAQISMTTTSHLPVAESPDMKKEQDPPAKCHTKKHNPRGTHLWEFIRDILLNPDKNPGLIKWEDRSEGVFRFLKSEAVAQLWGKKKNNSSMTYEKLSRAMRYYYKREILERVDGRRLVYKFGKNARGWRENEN
Summary of the method: as §1

SPI1 = SPI1 (Homo sapiens, UniProt P17947 1-270); details: protein: recombinant; tags: N-terminal GST; dsDNA, one strand shown
Summary of the method: as §1

SPIB = SPIB (Homo sapiens, UniProt Q01892 1-262); details: protein: recombinant; tags: N-terminal GST; dsDNA, one strand shown
Chain of SPIB (Q01892 whole entry): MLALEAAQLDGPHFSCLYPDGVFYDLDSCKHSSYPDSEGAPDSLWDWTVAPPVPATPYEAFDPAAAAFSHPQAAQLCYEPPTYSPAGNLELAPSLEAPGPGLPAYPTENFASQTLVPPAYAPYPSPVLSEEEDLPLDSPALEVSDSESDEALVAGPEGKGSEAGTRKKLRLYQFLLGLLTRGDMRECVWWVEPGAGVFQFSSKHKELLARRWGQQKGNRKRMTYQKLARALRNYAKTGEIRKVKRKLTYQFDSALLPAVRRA
Summary of the method: as §1

ELK3 = target: T6, ELK3 (Homo sapiens, UniProt P41970 1-407); details: protein: recombinant; tags: N-terminal GST; dsDNA, one strand shown
T6 sequence: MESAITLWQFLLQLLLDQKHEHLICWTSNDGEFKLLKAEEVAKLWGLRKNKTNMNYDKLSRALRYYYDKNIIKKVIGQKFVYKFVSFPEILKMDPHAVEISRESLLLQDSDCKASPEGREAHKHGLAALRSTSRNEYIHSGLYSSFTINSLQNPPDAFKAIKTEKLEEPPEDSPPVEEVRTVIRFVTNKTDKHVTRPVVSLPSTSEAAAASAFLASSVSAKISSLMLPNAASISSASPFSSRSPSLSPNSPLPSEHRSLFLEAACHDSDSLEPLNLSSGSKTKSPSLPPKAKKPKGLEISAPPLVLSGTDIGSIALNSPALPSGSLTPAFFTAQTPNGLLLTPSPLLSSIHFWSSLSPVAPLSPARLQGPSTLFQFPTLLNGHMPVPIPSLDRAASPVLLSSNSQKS
Summary of the method: as §1

FEV = target: T7, FEV (Homo sapiens, UniProt Q99581 1-238); details: protein: recombinant; tags: N-terminal GST; dsDNA, one strand shown
T7 sequence: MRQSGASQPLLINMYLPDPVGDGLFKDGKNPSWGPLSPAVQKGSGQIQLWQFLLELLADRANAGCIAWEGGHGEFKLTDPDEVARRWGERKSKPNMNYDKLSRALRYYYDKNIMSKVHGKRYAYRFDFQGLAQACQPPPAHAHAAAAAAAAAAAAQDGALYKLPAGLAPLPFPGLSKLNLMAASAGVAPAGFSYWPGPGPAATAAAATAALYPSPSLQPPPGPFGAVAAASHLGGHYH
Summary of the method: as §1

ETV5 = ETV5 (Homo sapiens, UniProt P41161 1-510); details: protein: recombinant; tags: N-terminal GST; dsDNA, one strand shown
Chain of ETV5 (P41161 whole entry): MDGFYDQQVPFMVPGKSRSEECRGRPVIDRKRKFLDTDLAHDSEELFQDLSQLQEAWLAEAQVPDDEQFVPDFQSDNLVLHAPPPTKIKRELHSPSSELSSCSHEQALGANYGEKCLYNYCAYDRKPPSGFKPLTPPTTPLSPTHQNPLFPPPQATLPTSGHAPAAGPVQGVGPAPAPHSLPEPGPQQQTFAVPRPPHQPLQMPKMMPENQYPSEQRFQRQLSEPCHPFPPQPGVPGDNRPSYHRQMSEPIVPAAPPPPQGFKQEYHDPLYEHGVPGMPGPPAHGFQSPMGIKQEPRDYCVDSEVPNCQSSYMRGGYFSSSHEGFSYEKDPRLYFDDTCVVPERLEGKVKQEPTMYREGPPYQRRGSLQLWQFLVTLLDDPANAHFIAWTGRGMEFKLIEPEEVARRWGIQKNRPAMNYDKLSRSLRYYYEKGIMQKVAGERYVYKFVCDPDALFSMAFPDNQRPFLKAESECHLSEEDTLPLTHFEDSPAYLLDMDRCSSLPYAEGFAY
Summary of the method: as §1

HSF1 = HSF1 (Homo sapiens, UniProt Q00613 1-529); details: protein: recombinant; tags: N-terminal GST; chain copies: 3; dsDNA, one strand shown
Chain of HSF1 (Q00613 whole entry): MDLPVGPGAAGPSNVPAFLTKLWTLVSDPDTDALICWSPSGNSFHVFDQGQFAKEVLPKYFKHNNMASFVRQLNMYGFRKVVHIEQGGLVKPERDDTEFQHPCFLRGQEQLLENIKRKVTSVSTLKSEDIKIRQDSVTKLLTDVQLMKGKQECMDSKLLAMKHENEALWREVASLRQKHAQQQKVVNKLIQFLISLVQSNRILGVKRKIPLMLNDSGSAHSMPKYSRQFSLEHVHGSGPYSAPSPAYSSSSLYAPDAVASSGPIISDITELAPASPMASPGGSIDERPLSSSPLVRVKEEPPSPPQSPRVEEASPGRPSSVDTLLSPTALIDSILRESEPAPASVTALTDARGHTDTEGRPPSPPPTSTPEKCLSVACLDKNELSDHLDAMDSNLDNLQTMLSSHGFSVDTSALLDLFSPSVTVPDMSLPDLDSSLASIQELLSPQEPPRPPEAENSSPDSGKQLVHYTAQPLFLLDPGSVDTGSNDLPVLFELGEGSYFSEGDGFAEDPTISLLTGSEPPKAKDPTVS
Summary of the method: as §1

SPIC = target: T8, SPIC (Homo sapiens, UniProt Q8N5J4 1-248); details: protein: recombinant; tags: N-terminal GST; dsDNA, one strand shown
T8 sequence: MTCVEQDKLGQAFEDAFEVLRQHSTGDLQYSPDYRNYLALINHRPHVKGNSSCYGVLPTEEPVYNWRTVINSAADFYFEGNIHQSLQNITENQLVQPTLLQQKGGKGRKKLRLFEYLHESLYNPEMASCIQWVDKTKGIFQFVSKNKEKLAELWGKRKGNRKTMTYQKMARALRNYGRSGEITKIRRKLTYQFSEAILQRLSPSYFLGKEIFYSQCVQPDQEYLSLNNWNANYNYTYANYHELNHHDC
Summary of the method: as §1

ELF4 = ELF4 (Homo sapiens, UniProt Q99607 1-663); details: protein: recombinant; tags: N-terminal GST; dsDNA, one strand shown
Chain of ELF4 (Q99607 whole entry): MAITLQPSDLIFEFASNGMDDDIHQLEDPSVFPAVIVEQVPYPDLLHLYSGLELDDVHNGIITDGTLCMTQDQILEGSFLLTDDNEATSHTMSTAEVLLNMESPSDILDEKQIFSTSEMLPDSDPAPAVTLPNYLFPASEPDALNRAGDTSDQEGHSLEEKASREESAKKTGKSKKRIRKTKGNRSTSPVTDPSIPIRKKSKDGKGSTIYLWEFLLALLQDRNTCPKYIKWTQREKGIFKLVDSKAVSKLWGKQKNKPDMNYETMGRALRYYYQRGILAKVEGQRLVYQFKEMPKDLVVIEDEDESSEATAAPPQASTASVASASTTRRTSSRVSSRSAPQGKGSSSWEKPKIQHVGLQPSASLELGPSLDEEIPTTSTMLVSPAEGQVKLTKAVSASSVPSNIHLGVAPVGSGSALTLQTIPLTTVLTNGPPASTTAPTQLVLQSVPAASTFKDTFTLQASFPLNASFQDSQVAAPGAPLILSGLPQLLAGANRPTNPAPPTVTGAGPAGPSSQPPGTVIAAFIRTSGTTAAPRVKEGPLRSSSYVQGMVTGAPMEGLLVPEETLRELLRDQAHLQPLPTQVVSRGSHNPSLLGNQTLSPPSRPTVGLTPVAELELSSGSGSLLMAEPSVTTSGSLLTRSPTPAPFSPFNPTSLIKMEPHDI
Summary of the method: as §1

ELK4 = target: T9, ELK4 (Homo sapiens, UniProt P28324-2 1-405); details: protein: recombinant; tags: N-terminal GST; dsDNA, one strand shown
T9 sequence: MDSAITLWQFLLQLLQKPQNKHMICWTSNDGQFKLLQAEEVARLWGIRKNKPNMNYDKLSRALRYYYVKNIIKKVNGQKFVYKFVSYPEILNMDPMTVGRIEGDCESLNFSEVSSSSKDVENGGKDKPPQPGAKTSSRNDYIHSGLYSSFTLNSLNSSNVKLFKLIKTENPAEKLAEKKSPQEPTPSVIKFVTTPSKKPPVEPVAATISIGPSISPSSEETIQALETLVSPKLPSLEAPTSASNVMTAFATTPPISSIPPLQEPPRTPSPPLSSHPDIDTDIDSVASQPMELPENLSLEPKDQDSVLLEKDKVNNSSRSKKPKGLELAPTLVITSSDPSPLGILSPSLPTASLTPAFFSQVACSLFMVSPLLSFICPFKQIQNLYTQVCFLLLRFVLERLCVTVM
Summary of the method: as §1

ETV2 = target: T10, ETV2 (Homo sapiens, UniProt O00321 1-342); details: protein: recombinant; tags: N-terminal GST; dsDNA, one strand shown
T10 sequence: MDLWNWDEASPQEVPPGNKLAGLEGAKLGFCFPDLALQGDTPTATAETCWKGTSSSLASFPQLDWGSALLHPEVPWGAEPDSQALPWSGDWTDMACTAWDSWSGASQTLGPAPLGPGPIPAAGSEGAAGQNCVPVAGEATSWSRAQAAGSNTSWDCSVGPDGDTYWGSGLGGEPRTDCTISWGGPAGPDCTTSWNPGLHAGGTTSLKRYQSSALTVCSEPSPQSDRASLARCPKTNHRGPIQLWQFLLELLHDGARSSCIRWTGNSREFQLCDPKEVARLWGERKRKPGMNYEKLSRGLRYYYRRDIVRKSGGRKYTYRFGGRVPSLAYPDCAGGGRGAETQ
Summary of the method: as §1

ELF3 = target: T11, ELF3 (Homo sapiens, UniProt P78545 1-371); details: protein: recombinant; tags: N-terminal GST; dsDNA, one strand shown
T11 sequence: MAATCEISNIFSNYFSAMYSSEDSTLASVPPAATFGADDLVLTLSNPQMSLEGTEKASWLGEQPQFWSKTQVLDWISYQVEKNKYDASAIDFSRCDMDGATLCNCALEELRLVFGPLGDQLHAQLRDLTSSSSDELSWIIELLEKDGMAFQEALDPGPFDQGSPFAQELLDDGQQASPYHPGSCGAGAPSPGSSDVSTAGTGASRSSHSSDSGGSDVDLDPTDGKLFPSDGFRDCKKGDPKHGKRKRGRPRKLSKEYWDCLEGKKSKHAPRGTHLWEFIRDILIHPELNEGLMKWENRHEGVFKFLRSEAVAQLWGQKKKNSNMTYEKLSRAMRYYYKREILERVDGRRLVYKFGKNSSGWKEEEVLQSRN
Summary of the method: as §1

CRX = CRX (Homo sapiens, UniProt O43186 1-299); details: protein: recombinant; tags: N-terminal GST; dsDNA, one strand shown
Chain of CRX (O43186 whole entry): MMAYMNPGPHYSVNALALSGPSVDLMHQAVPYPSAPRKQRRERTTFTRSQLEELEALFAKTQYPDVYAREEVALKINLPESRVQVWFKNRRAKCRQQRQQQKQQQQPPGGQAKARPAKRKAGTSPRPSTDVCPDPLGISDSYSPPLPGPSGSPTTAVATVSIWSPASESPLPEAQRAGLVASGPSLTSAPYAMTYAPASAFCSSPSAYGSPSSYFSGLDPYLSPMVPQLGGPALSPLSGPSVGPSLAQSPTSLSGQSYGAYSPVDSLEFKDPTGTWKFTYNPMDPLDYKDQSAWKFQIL
Summary of the method: as §1

ETV1 = ETV1 (Homo sapiens, UniProt P50549 1-477); details: protein: recombinant; tags: N-terminal GST; dsDNA, one strand shown
Chain of ETV1 (P50549 whole entry): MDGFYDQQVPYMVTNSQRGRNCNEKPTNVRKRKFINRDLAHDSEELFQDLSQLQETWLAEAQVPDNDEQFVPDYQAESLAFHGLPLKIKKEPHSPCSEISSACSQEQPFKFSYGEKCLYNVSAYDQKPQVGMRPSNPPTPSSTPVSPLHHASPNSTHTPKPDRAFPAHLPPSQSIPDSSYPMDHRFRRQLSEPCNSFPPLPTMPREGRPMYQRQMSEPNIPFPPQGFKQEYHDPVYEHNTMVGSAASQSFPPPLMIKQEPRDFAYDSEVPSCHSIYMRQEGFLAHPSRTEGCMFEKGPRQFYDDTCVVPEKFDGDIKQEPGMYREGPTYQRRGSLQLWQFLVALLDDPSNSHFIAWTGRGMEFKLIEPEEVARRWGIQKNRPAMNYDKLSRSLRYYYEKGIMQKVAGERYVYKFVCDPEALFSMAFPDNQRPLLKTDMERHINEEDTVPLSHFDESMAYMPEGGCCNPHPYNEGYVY
Summary of the method: as §1

CTACAT was tested, and the binding signal (FLI1) was 1.43 fold enrichment (6-mer frequency, TF over GST control), the binding signal (ELK1) was 1.4 fold enrichment (6-mer frequency, TF over GST control) and the binding signal (GABPA) was 1.44 fold enrichment (6-mer frequency, TF over GST control). The binding signal (ERG) was 1.32 fold enrichment (6-mer frequency, TF over GST control), the binding signal (ELF1) was 1.38 fold enrichment (6-mer frequency, TF over GST control) and the binding signal (EHF) was 1.28 fold enrichment (6-mer frequency, TF over GST control). For the same sequence, the binding signal (SPI1) was 1.38 fold enrichment (6-mer frequency, TF over GST control), the binding signal (SPIB) was 1.5 fold enrichment (6-mer frequency, TF over GST control) and the binding signal (ELK3) was 1.43 fold enrichment (6-mer frequency, TF over GST control). For the same sequence, the binding signal (FEV) was 1.44 fold enrichment (6-mer frequency, TF over GST control), the binding signal (ETV5) was 1.45 fold enrichment (6-mer frequency, TF over GST control) and the binding signal (HSF1) was 1.17 fold enrichment (6-mer frequency, TF over GST control). The binding signal (SPIC) was 1.51 fold enrichment (6-mer frequency, TF over GST control), the binding signal (ELF4) was 1.37 fold enrichment (6-mer frequency, TF over GST control) and the binding signal (ELK4) was 1.33 fold enrichment (6-mer frequency, TF over GST control). For the same sequence, the binding signal (ETV2) was 1.31 fold enrichment (6-mer frequency, TF over GST control), the binding signal (ELF3) was 1.28 fold enrichment (6-mer frequency, TF over GST control) and the binding signal (CRX) was 1.11 fold enrichment (6-mer frequency, TF over GST control). For the same sequence, the binding signal (ETV1) was 1.41 fold enrichment (6-mer frequency, TF over GST control).
